Assay [1] relates to PRMT1 (protein arginine N-methyltransferase 1). The experiment in a line: PRMT1 binders on small-molecule microarrays, primary screen, biochemical, small-molecule microarray, 635 nm fluorescence (AID 1088).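 Note: binding of Prmt1 protein to compounds spotted on small-molecule microarray slides.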 Conditions: small-molecule microarray binding, higher = more signal.
A short description of assay [2]: yeast growth modulation, basal conditions, primary screen, YJM789 clinical isolate, OD600, 24 h (AID 1089).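 Note: growth of clinical yeast isolate S. cerevisiae YJM 789 seeded 1000 cells per well; test concentration not given here.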 Conditions: S. cerevisiae YJM789 growth, higher = more signal, called active from +8 up or from −8 down.
A short description of assay [3]: fission yeast growth modulation, primary screen, strain 972, OD600, 24 h, no modulator (AID 1090).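 Note: basal condition with compound alone and no growth modifier present; test concentration not given here.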 To be noted: S. pombe 972 growth, higher = more signal, called active from +8 up or from −8 down.
A short description of assay [4]: S. cerevisiae growth modulation with rapamycin, primary screen, strain BY4716, OD600, 96 h (AID 1091). Note: test concentration not given here. Conditions: higher = more signal, called active from +8 up or from −8 down.
Assay [5] concerns the target Torsin-1A-interacting protein 2 (Homo sapiens) (UniProt Q8NFQ8). Put plainly: LULL1 binders on small-molecule microarray, primary screen, cell lysate, human LULL1 lysate, 635/667 nm fluorescence (AID 1092).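 Note: probe is lysate of COS7 cells overexpressing human LULL1; score merges per-feature 667 nm fluorescence with signal-to-noise.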 To be noted: hLULL1 lysate binding, 635 nm fluorescence, higher = more signal.
Assay [6] can be described thus: E. coli growth modulation, two-sided OD650, primary screen, E. coli filamentation project, strain DRC41, 24 h (AID 1093).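 Note: MC1000 strain lacking acrAB efflux and sulA so SOS filamentation is blocked; test concentration not given here.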 To be noted: OD650, 24 h, higher = more signal, called active from +8 up or from −8 down.
Assay [7] can be described thus: small-molecule microarray binders of probe aLefty2, primary screen, biochemical, biotinylated probe, 635/667 nm fluorescence (AID 1094).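 Note: score merges spot fluorescence near 667 nm with spot signal-to-noise ratio.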 To be noted: higher = more signal.
In assay [8] the test system is Noggin (protein binding on small-molecule microarray). Put plainly: Noggin binders on small-molecule microarray, primary screen, biochemical, 635/667 nm fluorescence (AID 1095).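 Note: score merges 667 nm feature fluorescence with signal to noise over triplicate slides.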 Conditions: 635 nm fluorescence, higher = more signal.
Assay [9] has as its target Neurogenic locus notch homolog protein 3 (Homo sapiens) (UniProt Q9UM47). Put plainly: NOTCH3 binders on small-molecule microarray, primary screen, biochemical, 635/667 nm fluorescence (AID 1096). Conditions: NOTCH3 binding, 635 nm fluorescence, higher = more signal.
Assay [10] is described as follows: small-molecule microarray binders of probe aEGFR, primary screen, biochemical, biotinylated probe, 635/667 nm fluorescence (AID 1097).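 Note: probe is a biotinylated anti-EGFR antibody binding compounds printed on slides; score combines fluorescence near 667 nm and signal to noise of each spot.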 Conditions: higher = more signal.
Assay [11] deals with Plasmodium falciparum Sir2 (PF13_0152, Sir2A). Put plainly: pfSir2 binders on small-molecule microarrays, primary screen, biochemical, small-molecule microarray, 635 nm fluorescence (AID 1098).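 Note: score merges spot fluorescence intensity with its signal-to-noise ratio.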 Conditions: small-molecule microarray binding, fluorescence 635 nm; higher = more signal.
Assay [12] is described as follows: small-molecule microarray binders of probe aDKK1, primary screen, biochemical, biotinylated probe, 635/667 nm fluorescence (AID 1099).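 Note: score merges 667nm spot fluorescence with signal to noise across triplicate slides; reference of the scale not given here.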 Conditions: higher = more signal.
Assay [13] in a line: small-molecule microarray binders of probe aCHRDL2, primary screen, biochemical, biotinylated probe, 635/667 nm fluorescence (AID 1100). To be noted: higher = more signal.
Assay [14] can be described thus: splicing luciferase reporter signal modulators, primary screen, spliceosome inhibition project, cell-based, HEK293, splice +/- reporter (AID 1101).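 Note: HEK293 cells carrying a splicing-competent luciferase reporter gene; test concentration not given here.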 To be noted: luminescence, 24 h, higher = more signal, called active from +8 up or from −8 down. On the technique in general: Reporter assays use an easily measured gene product as a stand-in for the process of interest.

In assay [15] the target is Fibroblast growth factor 10 (Homo sapiens) (UniProt O15520). Put plainly: FGF10 binders on small-molecule microarrays, primary screen, biochemical, small-molecule microarray, 635 nm fluorescence (AID 1102). Conditions: FGF10 binding, fluorescence 635 nm, higher = more signal.
Assay [16] concerns glycogen synthase kinase-3 (GSK3A per assay name; protocol says GSK3B). The experiment in a line: GSK3 binders on small-molecule microarrays, primary screen, biochemical, small-molecule microarray, 635 nm fluorescence, GSK3A (AID 1103). Note: the record names both GSK3A and GSK3B. To be noted: small-molecule microarray binding, fluorescence 635 nm; higher = more signal.
For assay [17], the target named is Epidermal growth factor receptor (Homo sapiens) (UniProt P00533). The experiment in a line: EGFR binders on small-molecule microarrays, primary screen, biochemical, small-molecule microarray, 635 nm fluorescence (AID 1104).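 Note: score merges 667 nm emission intensity with spot signal to noise over triplicate slides.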 Conditions: EGFR binding, higher = more signal.
The target of assay [18] is Follistatin-related protein 3 (Homo sapiens) (UniProt O95633). Put plainly: FSTL3 binders on small-molecule microarrays, primary screen, biochemical, small-molecule microarray, 635 nm fluorescence (AID 1105).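 Note: score merges emission near 667 nm and signal to noise per printed spot across three slides.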 To be noted: FSTL3 binding, higher = more signal.
The target of assay [19] is Dickkopf-related protein 1 (Homo sapiens) (UniProt O94907). The experiment in a line: DKK1 binders on small-molecule microarrays, primary screen, biochemical, small-molecule microarray, 635 nm fluorescence scan (AID 1106).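 Note: score merges emission near 667 nm with signal to noise over three replicate slides.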 To be noted: DKK1 binding, higher = more signal.
Assay [20] concerns Inhibin beta A chain (activin A). Put plainly: INHBA (activin A) binders on microarrays, primary screen, biochemical, small-molecule microarray, 635 nm fluorescence scan (AID 1107).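 Note: mouse activin A protein probed at 4.33 µg/mL on printed slides; score merges bound-protein fluorescence near 667 nm with spot signal-to-noise.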 To be noted: small-molecule microarray binding, higher = more signal.

Active and inactive are the calls of the source.

Sequence of Torsin-1A-interacting protein 2 (Homo sapiens) (Q8NFQ8 whole entry, looked up): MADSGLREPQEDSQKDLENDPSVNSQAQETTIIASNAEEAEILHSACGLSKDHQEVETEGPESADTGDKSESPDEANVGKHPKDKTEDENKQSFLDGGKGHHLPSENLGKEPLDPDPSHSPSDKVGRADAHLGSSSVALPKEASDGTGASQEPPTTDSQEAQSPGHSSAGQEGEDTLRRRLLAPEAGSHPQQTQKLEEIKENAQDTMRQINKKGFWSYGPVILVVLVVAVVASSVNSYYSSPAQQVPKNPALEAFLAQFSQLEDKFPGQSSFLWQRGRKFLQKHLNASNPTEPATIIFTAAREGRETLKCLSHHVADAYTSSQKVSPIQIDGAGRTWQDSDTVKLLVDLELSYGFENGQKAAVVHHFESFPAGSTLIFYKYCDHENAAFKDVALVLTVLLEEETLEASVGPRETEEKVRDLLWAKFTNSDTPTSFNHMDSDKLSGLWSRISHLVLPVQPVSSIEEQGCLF
Sequence of Follistatin-related protein 3 (Homo sapiens) (O95633 whole entry, looked up): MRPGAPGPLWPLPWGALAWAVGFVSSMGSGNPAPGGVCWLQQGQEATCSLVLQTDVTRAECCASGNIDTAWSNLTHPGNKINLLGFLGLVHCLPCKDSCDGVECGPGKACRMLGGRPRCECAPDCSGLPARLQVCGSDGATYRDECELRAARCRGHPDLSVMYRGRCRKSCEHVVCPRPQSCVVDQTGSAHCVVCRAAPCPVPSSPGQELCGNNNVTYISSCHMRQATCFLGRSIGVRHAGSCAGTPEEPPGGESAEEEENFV
Sequence of Epidermal growth factor receptor (Homo sapiens) (P00533 whole entry, looked up): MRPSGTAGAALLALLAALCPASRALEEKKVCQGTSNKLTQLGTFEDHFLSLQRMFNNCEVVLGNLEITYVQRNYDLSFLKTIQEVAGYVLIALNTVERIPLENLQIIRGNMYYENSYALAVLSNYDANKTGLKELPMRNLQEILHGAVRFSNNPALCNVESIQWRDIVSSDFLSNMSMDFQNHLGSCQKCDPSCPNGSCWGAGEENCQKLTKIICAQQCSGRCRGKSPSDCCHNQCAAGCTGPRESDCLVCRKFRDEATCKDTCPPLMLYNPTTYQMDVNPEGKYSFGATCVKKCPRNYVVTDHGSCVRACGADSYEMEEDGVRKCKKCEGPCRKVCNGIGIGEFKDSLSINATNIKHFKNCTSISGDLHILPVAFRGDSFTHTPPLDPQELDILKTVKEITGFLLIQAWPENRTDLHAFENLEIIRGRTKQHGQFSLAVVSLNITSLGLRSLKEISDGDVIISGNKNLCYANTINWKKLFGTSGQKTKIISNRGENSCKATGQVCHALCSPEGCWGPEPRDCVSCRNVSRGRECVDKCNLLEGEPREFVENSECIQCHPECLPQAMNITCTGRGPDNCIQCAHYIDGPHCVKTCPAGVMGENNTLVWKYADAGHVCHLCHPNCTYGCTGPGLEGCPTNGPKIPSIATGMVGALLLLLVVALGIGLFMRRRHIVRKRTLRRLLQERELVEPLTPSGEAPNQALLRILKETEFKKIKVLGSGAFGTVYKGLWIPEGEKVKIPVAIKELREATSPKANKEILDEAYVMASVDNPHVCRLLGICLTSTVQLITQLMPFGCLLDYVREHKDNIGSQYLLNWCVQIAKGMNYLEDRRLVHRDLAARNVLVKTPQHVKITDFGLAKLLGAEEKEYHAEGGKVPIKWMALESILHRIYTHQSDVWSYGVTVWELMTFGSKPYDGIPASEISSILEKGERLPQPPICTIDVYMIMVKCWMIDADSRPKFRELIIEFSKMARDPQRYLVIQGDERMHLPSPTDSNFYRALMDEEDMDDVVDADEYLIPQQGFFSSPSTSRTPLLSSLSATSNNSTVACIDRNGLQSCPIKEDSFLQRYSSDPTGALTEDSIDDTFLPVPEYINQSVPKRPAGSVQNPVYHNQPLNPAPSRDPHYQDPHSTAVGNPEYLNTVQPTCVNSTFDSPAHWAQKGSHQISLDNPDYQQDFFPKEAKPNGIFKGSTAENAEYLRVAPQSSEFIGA
Sequence of Dickkopf-related protein 1 (Homo sapiens) (O94907 whole entry, looked up): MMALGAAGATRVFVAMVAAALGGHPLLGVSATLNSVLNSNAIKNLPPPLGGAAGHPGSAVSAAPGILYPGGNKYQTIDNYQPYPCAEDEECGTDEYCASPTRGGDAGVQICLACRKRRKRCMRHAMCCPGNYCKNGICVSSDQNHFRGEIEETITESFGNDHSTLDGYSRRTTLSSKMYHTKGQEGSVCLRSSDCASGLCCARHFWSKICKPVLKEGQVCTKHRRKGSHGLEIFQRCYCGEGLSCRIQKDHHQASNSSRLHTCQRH
Sequence of Neurogenic locus notch homolog protein 3 (Homo sapiens) (Q9UM47 whole entry, looked up): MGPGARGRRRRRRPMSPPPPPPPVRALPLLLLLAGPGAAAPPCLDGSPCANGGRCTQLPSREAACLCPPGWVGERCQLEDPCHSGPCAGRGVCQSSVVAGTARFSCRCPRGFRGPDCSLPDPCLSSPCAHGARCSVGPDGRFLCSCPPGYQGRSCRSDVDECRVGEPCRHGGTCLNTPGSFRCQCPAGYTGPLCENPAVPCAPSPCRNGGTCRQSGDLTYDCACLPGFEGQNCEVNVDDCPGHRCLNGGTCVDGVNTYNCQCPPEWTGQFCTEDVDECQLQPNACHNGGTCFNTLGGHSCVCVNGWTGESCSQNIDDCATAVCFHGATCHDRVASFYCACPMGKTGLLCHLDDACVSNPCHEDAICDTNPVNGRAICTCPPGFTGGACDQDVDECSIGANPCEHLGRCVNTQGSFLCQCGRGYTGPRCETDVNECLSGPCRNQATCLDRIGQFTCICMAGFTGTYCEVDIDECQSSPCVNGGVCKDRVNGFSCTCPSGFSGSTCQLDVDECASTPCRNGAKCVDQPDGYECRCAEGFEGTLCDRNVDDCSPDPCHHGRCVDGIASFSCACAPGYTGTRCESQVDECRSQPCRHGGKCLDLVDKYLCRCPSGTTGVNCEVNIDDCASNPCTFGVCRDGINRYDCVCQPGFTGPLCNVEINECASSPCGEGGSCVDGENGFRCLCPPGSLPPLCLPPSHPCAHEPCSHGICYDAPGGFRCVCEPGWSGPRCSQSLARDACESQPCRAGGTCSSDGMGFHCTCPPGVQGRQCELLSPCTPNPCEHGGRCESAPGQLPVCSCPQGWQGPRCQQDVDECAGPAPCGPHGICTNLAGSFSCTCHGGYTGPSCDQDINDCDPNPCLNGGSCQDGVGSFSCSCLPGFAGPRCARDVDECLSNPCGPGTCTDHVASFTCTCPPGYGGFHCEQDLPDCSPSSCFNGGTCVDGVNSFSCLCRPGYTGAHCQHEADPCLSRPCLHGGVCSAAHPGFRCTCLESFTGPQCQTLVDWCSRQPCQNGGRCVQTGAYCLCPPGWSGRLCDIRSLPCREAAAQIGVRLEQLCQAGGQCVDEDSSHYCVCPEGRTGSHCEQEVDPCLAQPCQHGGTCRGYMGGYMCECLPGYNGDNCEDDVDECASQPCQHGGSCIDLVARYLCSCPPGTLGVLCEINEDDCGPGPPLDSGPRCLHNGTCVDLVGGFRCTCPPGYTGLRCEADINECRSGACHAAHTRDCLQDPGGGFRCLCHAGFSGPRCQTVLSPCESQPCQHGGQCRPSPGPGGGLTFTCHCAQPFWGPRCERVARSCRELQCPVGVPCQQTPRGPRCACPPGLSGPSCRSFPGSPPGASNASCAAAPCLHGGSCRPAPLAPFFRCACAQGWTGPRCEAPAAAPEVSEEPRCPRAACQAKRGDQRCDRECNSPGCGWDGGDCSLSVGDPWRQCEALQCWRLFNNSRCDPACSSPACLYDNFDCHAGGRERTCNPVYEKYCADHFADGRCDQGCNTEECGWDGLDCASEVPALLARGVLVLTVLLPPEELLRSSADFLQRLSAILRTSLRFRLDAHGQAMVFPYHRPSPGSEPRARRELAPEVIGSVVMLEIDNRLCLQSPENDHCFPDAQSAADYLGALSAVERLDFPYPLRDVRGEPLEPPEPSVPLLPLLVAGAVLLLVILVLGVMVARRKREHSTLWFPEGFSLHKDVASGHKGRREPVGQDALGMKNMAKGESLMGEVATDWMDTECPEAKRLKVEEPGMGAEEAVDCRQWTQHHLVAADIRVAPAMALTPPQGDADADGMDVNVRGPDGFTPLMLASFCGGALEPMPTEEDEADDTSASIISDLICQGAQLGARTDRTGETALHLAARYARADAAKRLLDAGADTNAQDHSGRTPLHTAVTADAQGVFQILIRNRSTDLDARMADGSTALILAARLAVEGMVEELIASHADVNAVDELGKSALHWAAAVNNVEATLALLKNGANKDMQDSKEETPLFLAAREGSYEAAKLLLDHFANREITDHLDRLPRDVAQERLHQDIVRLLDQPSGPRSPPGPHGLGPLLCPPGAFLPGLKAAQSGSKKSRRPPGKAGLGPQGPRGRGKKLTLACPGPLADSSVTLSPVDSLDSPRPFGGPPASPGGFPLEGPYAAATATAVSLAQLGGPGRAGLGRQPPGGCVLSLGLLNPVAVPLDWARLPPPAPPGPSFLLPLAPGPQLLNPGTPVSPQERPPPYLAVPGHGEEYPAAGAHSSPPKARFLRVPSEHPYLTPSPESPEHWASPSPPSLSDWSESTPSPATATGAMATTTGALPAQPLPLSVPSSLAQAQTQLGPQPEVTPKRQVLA
Sequence of Fibroblast growth factor 10 (Homo sapiens) (O15520 whole entry, looked up): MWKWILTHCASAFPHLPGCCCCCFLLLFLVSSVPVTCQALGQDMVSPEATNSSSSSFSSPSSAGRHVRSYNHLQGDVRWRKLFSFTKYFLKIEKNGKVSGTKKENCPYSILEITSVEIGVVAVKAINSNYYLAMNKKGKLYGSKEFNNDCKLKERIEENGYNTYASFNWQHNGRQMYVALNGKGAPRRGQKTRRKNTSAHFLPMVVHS

As for `CC(C)C(O)C1C=CC2C(=O)N(C)C(=O)C2N1N1CCCCC1` (stereo not given), the composite z-score in [1] worked out at 0.594; in assay [5], 3.58; in assay [7], 0.169; in assay [8] it was 0.315; in assay [9], 0.217; in assay [10], 0.0635. In addition, the composite z-score in [11] was found to be 1.61; in assay [12], 0.184; in assay [13] it was 0.674; in assay [15], 0.709; in [16], 0.752; in [17], 0.403. The results for the composite z-score in assay [18], in assay [19] and in [20] were 0.159, 0.13 and 0.976, respectively. In addition, the z-score in assay [2] was 0.252 (inactive); in assay [3], 0.891 (inactive); in assay [4] it was -0.199 (inactive); in [6] it was -1.46 (inactive); in assay [14], 1.15 (inactive).
Consider `COCCOC(=O)N1C(=O)[C@@]2(c3cc(C#Cc4ccc(OC)cc4)ccc31)[C@H](C(N)=O)[C@H]1C(=O)O[C@H](c3ccccc3)[C@H](c3ccccc3)N1[C@@H]2c1ccc(O)cc1`, for which the composite z-score in [1] is -1.57; in assay [5], -0.839; in assay [7], -0.264; in assay [8], -2.13; in assay [9], -1.35; in assay [10], -0.627. Also, the composite z-score in [11] was 0.356; in assay [12] it was -0.76; in assay [13] it was -0.318; in [15], -1.67; in assay [16], -1.53; in assay [17] it was -1.67. Moreover, the composite z-score in assay [18] is -1.95; in assay [19] it was -2.42; in assay [20], -0.115. Also, the z-score in assay [2] is -0.613 (inactive); in assay [3], -0.0532 (inactive); in assay [4] it was 0.333 (inactive); in assay [6] it was 1.84 (inactive); in assay [14], -0.298 (inactive).
With `COc1ccc([Si](C)(C)[C@H]2[C@H](CC(=O)N3CCC[C@H]3CO)O[C@@]3(C(=O)N(c4ccccc4)c4ccccc43)[C@@H]2C)cc1`, the composite z-score is 0.258 in assay [1]; 0.958 in [5]; -0.0651 in [7]; 0.285 in assay [8]; 0.125 in assay [9]; -0.15 in assay [10]. For the same compound, the composite z-score in assay [11] is 1.28; in [12], -0.344; in assay [13] it was -0.28; in assay [15], -0.174; in assay [16], -0.828; in [17], 0.138. Further, the composite z-score in assay [18] was 0.051; in [19], 0.487; in [20] it was 0.581. Moreover, the z-score was -1.85 (inactive) in [2]; -0.841 (inactive) in [3]; -1.27 (inactive) in assay [4]; 2.45 (inactive) in assay [6]; -1.82 (inactive) in assay [14].
On to `[N-]=[N+]=Nc1ccccc1[C@@H]1OC(c2ccc(OCCCO)cc2)=N[C@]1(CCS(=O)(=O)c1ccccc1)C(=O)N1CCCCC1`, for which the composite z-score is 1.56 in [1]; 2.83 in assay [5]; 0.799 in [7]; 0.237 in assay [8]; 1.05 in assay [9]; 0.292 in assay [10]. Further, the composite z-score in assay [11] was 1.39; in assay [12] it was 1.63; in assay [13], 1.41; in assay [15], 1.05; in assay [16] it was 0.85; in assay [17], 0.098. The composite z-score in assay [18] is 0.811; in assay [19], -0.423; in [20] it was 1.36. Besides, the z-score was 0.436 (inactive) in assay [2]; 1.15 (inactive) in assay [3]; 2.83 (inactive) in assay [4]; 0.106 (inactive) in assay [6]; -0.261 (inactive) in assay [14].
For `C[N+](C)(C)CCCCNC(=O)[C@H]1C[C@H]2C(=O)N3CCC[C@H]3C(=O)N2[C@H]1c1ccc(O)cc1`, the composite z-score in assay [1] is 1.54; in [5], 2.14; in assay [7], -0.101; in assay [8] it was 1.85; in assay [9], 1.04; in assay [10] it was 0.124. The composite z-score in assay [11] is 1.48; in assay [12], 0.0607; in [13], -0.152; in assay [15], 1.39; in [16], 0.521; in assay [17], 0.967. Moreover, the values for the composite z-score in [18], in assay [19] and in assay [20] were 1.49, 1.82 and -0.443, respectively. In addition, the z-score in [2] is 0.0531 (inactive); in [3], 0.0211 (inactive); in assay [4] it was -1.41 (inactive); in assay [6], -0.0773 (inactive); in [14], 0.0339 (inactive).
For the compound `C=C(CCCC)/C(=C/C[C@H](OC(C)=O)c1ccc(CO)o1)c1cc(C(=O)OC)ccc1OC`, the composite z-score was 1.56 in [1]; 1.8 in [5]; -0.0371 in [7]; 1.8 in [8]; 1.09 in assay [9]; -0.125 in assay [10]. The composite z-score was 1.43 in assay [11]; -0.0797 in assay [12]; -0.438 in assay [13]; 1.25 in assay [15]; 0.469 in assay [16]; -0.102 in assay [17]. Further, the composite z-score in assay [18] stood at 1.25; in assay [19], 0.291; in [20], 0.638. Moreover, the z-score is 1.02 (inactive) in assay [2]; -1.01 (inactive) in [3]; -0.194 (inactive) in [4]; 1.05 (inactive) in assay [6]; -0.27 (inactive) in [14].
